From PubChem BioAssay (NCATS)
Inconclusive results are not listed. Entries that show only a call come without a potency. Unmarked numbers belong to inactive results. Active and inactive are the calls of the source. Calls come from the whole dose curve; as a rule, active = well fitted curve in the direction sought with a large enough effect; inconclusive = small, poorly fitted or top-dose-only effect, or another doubt; inactive = no such curve, though single readings can be large; an effect the other way counts as inactive or inconclusive.

Tests used:
[1] = qHTS of pediatric cancer cell lines to identify multiple opportunities for drug repurposing: Primary screen for NB-EBc1 cells (AID 1347095)
Outline: (§1)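 Luminescence from CellTiter-Glo served as readout of metabolically active cells after 48 h compound exposure. Titrations: MIPE 11-point, from 0.78 nM; NPC 8-point, from 0.59 nM (final). Concentration-response curves came straight from the primary screen.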

[2] = qHTS of pediatric cancer cell lines to identify multiple opportunities for drug repurposing: Primary screen for U-2 OS cells (AID 1347096); note: nearly all actives have a fitted effect of over 50% in size
Outline: (§2)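 Cells (500-1,000/well) in growth media were settled 5 h at 37 degrees C, then given compounds for 48 h. Viability was read as CellTiter-Glo luminescence. Primary runs used MIPE at 11 points (0.78 nM-46 µM) and NPC at 8 points (0.59 nM-46 µM); follow-ups used 11 points.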

[3] = qHTS of pediatric cancer cell lines to identify multiple opportunities for drug repurposing: Primary screen for Saos-2 cells (AID 1347097); note: nearly all actives have a fitted effect of over 40% in size; note: potency is the fitted concentration of half-maximal effect
Outline: as §1

[4] = qHTS of pediatric cancer cell lines to identify multiple opportunities for drug repurposing: Primary screen for NB1643 cells (AID 1347099); note: nearly all actives have a fitted effect of over 50% in size
Outline: as §1

[5] = qHTS of pediatric cancer cell lines to identify multiple opportunities for drug repurposing: Primary screen for LAN-5 cells (AID 1347100)
Outline: as §2

[6] = qHTS of pediatric cancer cell lines to identify multiple opportunities for drug repurposing: Primary screen for BT-12 cells (AID 1347101); note: nearly all actives have a fitted effect of over 25% in size; note: potency is the fitted concentration of half-maximal effect
Outline: (§3)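 Cells (500-1,000/well) rested 5 h, then received compounds for 48 h; metabolically active cells were measured by CellTiter-Glo luminescence. Final concentrations spanned up to 46 µM (MIPE, 11-point) or 0.59 nM-46 µM (NPC, 8-point) in primary screens, 11-point in follow-ups.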

[7] = qHTS of pediatric cancer cell lines to identify multiple opportunities for drug repurposing: Primary screen for Rh18 cells (AID 1347102); note: nearly all actives have a fitted effect of over 65% in size
Outline: as §2

[8] = qHTS of pediatric cancer cell lines to identify multiple opportunities for drug repurposing: Primary screen for RD cells (AID 1347104); note: nearly all actives have a fitted effect of over 55% in size
Outline: as §1

[9] = qHTS of pediatric cancer cell lines to identify multiple opportunities for drug repurposing: Primary screen for MG 63 (6-TG R) cells (AID 1347105); note: nearly all actives have a fitted effect of over 50% in size
Outline: as §1

[10] = qHTS of pediatric cancer cell lines to identify multiple opportunities for drug repurposing: Primary screen for control Hh wild type fibroblast cells (AID 1347106);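 note: series mostly up to about 46 µM; a drop in luminescence marks cytotoxicity and a rise apparent proliferation; nearly all actives have a fitted effect of over 55% in size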
Outline: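 Viability after 48 h compound treatment at 37C, 500-1,000 cells/well, read as ATP luminescence with CellTiter-Glo. Primary screens used 11-point (MIPE, 0.78 nM-46 µM) or 8-point (NPC, 0.59 nM-46 µM) final concentrations; follow-up screens used 11-point dilutions.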

[11] = qHTS of pediatric cancer cell lines to identify multiple opportunities for drug repurposing: Primary screen for Rh41 cells (AID 1347108);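 note: series mostly up to about 46 µM; luminescence drop marks cytotoxic hits; nearly all actives have a fitted effect of over 70% in size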
Outline: as §1

[12] = qHTS of pediatric cancer cell lines to identify multiple opportunities for drug repurposing: Primary screen for SK-N-SH cells (AID 1347098); note: nearly all actives have a fitted effect of over 65% in size; note: potency is the fitted concentration of half-maximal effect
Outline: as §3

[13] = qHTS of pediatric cancer cell lines to identify multiple opportunities for drug repurposing: Primary screen for OHS-50 cells (AID 1347103); note: nearly all actives have a fitted effect of over 40% in size; note: potency is the fitted concentration of half-maximal effect
Outline: as §3

[14] = qHTS of pediatric cancer cell lines to identify multiple opportunities for drug repurposing: Primary screen for Rh30 cells (AID 1347107); note: series mostly up to about 46 µM; nearly all actives have a fitted effect of over 75% in size
Outline: as §2

[15] = qHTS of pediatric cancer cell lines to identify multiple opportunities for drug repurposing: Confirmatory screen for NB1643 cells (AID 1347109); note: nearly all actives have a fitted effect of over 45% in size
Outline: as §2

[16] = qHTS of pediatric cancer cell lines to identify multiple opportunities for drug repurposing: Confirmatory screen for A673 cells (AID 1347110);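 note: cells exposed to compound for 48 h before the viability read; nearly all actives have a fitted effect of over 65% in size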
Outline: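 A673 cells seeded at 500-1,000 cells/well, rested 5 h, then dosed; primary MIPE 11-point (0.78 nM to 46 µM), NPC (0.59 nM to 46 µM); confirmatory 11-point. CellTiter-Glo luminescence after 48 h.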

[17] = qHTS of pediatric cancer cell lines to identify multiple opportunities for drug repurposing: Confirmatory screen for SK-N-MC cells (AID 1347111);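 note: potency is the fitted concentration of half-maximal effect; cells exposed to compound for 48 h before the readout; nearly all actives have a fitted effect of over 70% in size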
Outline: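 Metabolically active cells were quantified by ATP-dependent luminescence (CellTiter-Glo, 15 min at room temperature) following 48 h treatment. Cells had been plated at 500-1,000 per well and settled for 5 h beforehand.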

[18] = qHTS of pediatric cancer cell lines to identify multiple opportunities for drug repurposing: Confirmatory screen for BT-12 cells (AID 1347112); note: nearly all actives have a fitted effect of over 55% in size
Outline: as §2

[19] = qHTS of pediatric cancer cell lines to identify multiple opportunities for drug repurposing: Confirmatory screen for LAN-5 cells (AID 1347113); note: nearly all actives have a fitted effect of over 65% in size
Outline: as §2

[20] = qHTS of pediatric cancer cell lines to identify multiple opportunities for drug repurposing: Confirmatory screen for DAOY cells (AID 1347114); note: nearly all actives have a fitted effect of over 65% in size
Outline: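 Viability measured as metabolically active cells via CellTiter-Glo luminescence following 48 hours of compound exposure, 11-point dilutions in confirmatory testing. 500-1,000 cells/well plated 5 hours before dosing; controls were DMSO and 2.3 µM bortezomib.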

SMILES | Potency [1] | Potency [2] | Potency [3] | Potency [4] | Potency [5] | Potency [6] | Potency [7] | Potency [8] | Potency [9] | Potency [10] | Potency [11] | Potency [12] | Potency [13] | Potency [14] | Potency [15] | Potency [16] | Potency [17] | Potency [18] | Potency [19] | Potency [20]
CCC(CN)=C(c1ccccc1)c1ccccc1 | inactive | inactive | inactive | inactive | inactive | inactive | inactive | inactive | inactive | inactive | inactive | – | – | – | – | – | – | – | – | –
COc1cc(C=O)ccc1O | inactive | inactive | – | inactive | inactive | inactive | inactive | inactive | inactive | inactive | – | inactive | inactive | inactive | – | – | – | – | – | –
CCOC(=O)CN1CCCC1=O | inactive | inactive | – | inactive | inactive | inactive | inactive | inactive | inactive | inactive | inactive | inactive | inactive | inactive | – | – | – | – | – | –
CN1[C@@H]2CC[C@H]1CC(NC(=O)n1c(=O)[nH]c3ccccc31)C2 (stereo not given in full) | inactive | inactive | inactive | – | inactive | inactive | inactive | inactive | inactive | inactive | inactive | inactive | – | inactive | – | – | – | – | – | –
C[C@]12CCC(=O)C=C1CC[C@@H]1[C@@H]2[C@@H](O)C[C@@]2(C)[C@H]1CC[C@]2(O)C(=O)COC(=O)CCC(=O)O | inactive | inactive | inactive | – | inactive | inactive | inactive | inactive | inactive | inactive | inactive | inactive | inactive | inactive | inactive | inactive | 18.5 µM (active) | inactive | inactive | inactive
CC(CC(C#N)(c1ccccc1)C(C)C)N(C)C (stereo not given) | inactive | inactive | – | inactive | inactive | inactive | inactive | inactive | inactive | inactive | inactive | inactive | inactive | inactive | – | – | – | – | – | –
CC(=O)N[C@@H](CCC(N)=O)C(=O)O | inactive | inactive | – | inactive | inactive | inactive | inactive | inactive | inactive | inactive | inactive | inactive | inactive | inactive | – | – | – | – | – | –
CN1C(=O)CC(C)(c2ccccc2)C1=O (stereo not given) | inactive | inactive | – | inactive | inactive | inactive | inactive | inactive | inactive | inactive | inactive | inactive | inactive | inactive | – | – | – | – | – | –
NC(=O)COCCN1CCN(C(c2ccccc2)c2ccc(Cl)cc2)CC1 (stereo not given) | inactive | inactive | inactive | inactive | inactive | inactive | inactive | inactive | inactive | inactive | inactive | – | inactive | inactive | – | – | – | – | – | –
O=C(OCC(COC(=O)c1cccnc1)(COC(=O)c1cccnc1)COC(=O)c1cccnc1)c1cccnc1 | inactive | inactive | inactive | inactive | inactive | inactive | inactive | inactive | inactive | inactive | inactive | – | inactive | inactive | – | – | – | – | – | –
CN(C)CCOC(c1ccccc1)c1ccc(Br)cc1 (stereo not given) | inactive | inactive | inactive | – | inactive | inactive | inactive | – | inactive | inactive | inactive | 15.4 µM (active) | 21.9 µM (active) | – | – | – | – | – | – | –
CN1CCC(N(Cc2cccs2)c2ccccc2)CC1 | inactive | inactive | 21.1 µM (active) | – | – | 21.9 µM (active) | – | – | inactive | inactive | – | – | – | inactive | – | – | – | – | – | –
Oc1cccc2[nH]ccc12 | inactive | inactive | inactive | – | inactive | inactive | inactive | inactive | inactive | inactive | inactive | – | inactive | inactive | – | – | – | – | – | –
O=C(O)CCCC[P+](c1ccccc1)(c1ccccc1)c1ccccc1 | inactive | inactive | inactive | – | inactive | inactive | inactive | inactive | – | inactive | inactive | inactive | – | inactive | – | – | – | – | – | –
COCCOCC(OC)OC | inactive | inactive | – | inactive | inactive | inactive | inactive | inactive | inactive | inactive | inactive | inactive | inactive | inactive | – | – | – | – | – | –
C[C@@H](C1=C(CCN(C)C)Cc2ccccc21)c1ccccn1 | inactive | inactive | inactive | inactive | inactive | inactive | inactive | inactive | inactive | inactive | inactive | – | – | inactive | – | – | – | – | – | –
CC(Oc1c(Cl)cccc1Cl)C1=NCCN1 (stereo not given) | inactive | inactive | inactive | inactive | inactive | inactive | inactive | – | – | inactive | inactive | – | – | inactive | – | – | – | – | – | –
CC(C)C[C@H](NC(=O)CNC(=O)[C@H](Cc1ccc(O)cc1)NC(=O)[C@H](CO)NC(=O)[C@H](Cc1c[nH]c2ccccc12)NC(=O)[C@H](Cc1cnc[nH]1)NC(=O)[C@@H]1CCC(=O)N1)C(=O)N[C@@H](CCCN=C(N)N)C(=O)N1CCC[C@H]1C(=O)NCC(N)=O (stereo in doubt) | inactive | inactive | inactive | – | inactive | inactive | inactive | inactive | inactive | inactive | inactive | inactive | inactive | – | – | – | – | – | – | –
